Holding throughout (assay): DAPPL (digital affinity profiling via proximity ligation, sequencing); 10 mM Tris-HCl pH 7.5, 50 mM NaCl, 1 mM DTT, 4% glycerol, room temperature, 30 min; GST-TFs on glutathione beads, 16-mer random dsDNA library, 0.1% formaldehyde crosslink after washing; high values mean tight binding
What all share (settings): protein: recombinant; tags: N-terminal GST; dsDNA, one strand shown

One test addresses T1, ERF (Homo sapiens, UniProt P50548 1-548).
T1 sequence: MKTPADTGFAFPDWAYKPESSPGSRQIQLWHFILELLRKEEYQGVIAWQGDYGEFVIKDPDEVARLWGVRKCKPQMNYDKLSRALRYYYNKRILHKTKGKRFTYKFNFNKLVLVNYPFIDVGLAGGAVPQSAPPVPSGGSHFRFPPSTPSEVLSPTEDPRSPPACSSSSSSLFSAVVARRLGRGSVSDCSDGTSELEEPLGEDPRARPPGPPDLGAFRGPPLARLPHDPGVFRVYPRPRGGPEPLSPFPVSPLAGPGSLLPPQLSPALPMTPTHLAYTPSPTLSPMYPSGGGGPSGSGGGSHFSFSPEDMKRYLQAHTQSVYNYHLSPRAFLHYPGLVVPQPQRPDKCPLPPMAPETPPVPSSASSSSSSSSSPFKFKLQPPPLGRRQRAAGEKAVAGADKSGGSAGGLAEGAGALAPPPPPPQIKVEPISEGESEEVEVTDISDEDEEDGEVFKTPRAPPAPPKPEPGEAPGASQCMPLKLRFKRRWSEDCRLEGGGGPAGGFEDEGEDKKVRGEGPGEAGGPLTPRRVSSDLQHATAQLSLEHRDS
The method, boiled down: (§1)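 Pools were built from human transcription factors expressed in yeast as GST fusions, captured on glutathione beads and DNA-barcoded, along with a tag-only sample. Incubation with 200 nmole of a 16-mer random double-stranded DNA library lasted 30 min at room temperature in Tris/NaCl/DTT/glycerol buffer, and was followed by washing, 0.1% formaldehyde crosslinking, proximity ligation, PCR amplification and Illumina NextSeq500 sequencing. Binding signal is the quotient of each hexamer's read frequency for a factor and its frequency for the tag-only sample.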

The next test concerns the target T2, ETV3L (Homo sapiens, UniProt Q6ZN32 1-361).
T2 sequence: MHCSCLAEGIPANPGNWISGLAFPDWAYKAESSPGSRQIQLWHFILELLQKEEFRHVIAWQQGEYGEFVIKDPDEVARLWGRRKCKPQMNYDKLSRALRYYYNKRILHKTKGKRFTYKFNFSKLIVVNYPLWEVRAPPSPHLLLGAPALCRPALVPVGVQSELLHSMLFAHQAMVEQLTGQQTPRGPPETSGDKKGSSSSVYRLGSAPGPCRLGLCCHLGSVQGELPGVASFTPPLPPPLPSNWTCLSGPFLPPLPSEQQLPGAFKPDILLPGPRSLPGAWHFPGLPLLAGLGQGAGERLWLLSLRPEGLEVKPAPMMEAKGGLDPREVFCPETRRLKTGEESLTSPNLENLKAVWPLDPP
Summed up:
as §1

The next test concerns the target T3, ETS2 (Homo sapiens, UniProt P15036 1-469).
T3 sequence: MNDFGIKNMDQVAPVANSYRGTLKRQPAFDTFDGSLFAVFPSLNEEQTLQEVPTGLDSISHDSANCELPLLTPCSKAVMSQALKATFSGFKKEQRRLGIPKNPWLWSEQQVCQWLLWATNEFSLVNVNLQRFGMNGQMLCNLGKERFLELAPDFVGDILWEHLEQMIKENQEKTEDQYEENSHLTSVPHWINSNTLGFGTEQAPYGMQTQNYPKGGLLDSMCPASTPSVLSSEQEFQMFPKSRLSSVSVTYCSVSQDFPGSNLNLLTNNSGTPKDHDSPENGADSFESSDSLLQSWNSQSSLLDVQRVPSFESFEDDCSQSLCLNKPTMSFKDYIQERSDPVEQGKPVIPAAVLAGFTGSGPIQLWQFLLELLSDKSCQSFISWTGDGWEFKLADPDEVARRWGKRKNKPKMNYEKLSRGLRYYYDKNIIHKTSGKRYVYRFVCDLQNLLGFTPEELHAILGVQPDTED
The method, boiled down: as §1

For a further test, the target named is T4, SPDEF (Homo sapiens, UniProt O95238 1-335).
T4 sequence: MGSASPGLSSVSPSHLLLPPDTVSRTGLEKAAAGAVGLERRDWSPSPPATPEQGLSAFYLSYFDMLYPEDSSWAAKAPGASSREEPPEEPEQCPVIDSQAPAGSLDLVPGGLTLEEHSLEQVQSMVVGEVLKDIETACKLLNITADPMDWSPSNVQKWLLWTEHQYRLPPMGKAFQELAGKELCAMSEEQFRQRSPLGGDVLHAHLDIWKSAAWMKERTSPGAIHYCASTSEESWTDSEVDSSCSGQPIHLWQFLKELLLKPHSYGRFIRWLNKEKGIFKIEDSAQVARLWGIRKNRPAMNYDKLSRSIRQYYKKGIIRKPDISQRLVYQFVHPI
The method, boiled down: as §1

In a further test the target is T5, ETV7 (Homo sapiens, UniProt Q9Y603 1-341).
T5 sequence: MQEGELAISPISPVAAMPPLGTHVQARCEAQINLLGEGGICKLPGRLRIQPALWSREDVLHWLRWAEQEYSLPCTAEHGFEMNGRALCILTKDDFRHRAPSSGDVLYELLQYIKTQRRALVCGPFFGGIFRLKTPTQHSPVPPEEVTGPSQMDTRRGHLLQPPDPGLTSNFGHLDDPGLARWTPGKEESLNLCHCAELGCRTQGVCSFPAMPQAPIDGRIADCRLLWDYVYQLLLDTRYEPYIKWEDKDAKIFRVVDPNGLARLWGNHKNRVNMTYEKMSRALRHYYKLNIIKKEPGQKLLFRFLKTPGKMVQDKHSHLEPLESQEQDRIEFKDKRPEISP
Summed up: as §1

The next test addresses T6, ELF5 (Homo sapiens, UniProt Q9UKW6-2 1-255).
T6 sequence: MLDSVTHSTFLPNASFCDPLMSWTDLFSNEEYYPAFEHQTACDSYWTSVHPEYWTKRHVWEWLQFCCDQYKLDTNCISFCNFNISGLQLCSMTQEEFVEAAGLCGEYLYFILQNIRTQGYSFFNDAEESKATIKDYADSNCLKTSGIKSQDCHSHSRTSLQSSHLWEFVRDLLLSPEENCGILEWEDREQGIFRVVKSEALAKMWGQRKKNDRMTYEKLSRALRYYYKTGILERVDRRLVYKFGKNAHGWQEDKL
Summed up: as §1

A further test concerns the target T7, ETV3 (Homo sapiens, UniProt P41162-2 1-143).
T7 sequence: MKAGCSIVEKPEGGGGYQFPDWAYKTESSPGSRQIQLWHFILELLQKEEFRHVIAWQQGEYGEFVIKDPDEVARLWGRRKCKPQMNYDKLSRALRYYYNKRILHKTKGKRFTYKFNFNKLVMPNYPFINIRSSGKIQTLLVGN
The method, boiled down:
as §1

Another test addresses ETV6 (Homo sapiens, UniProt P41212 1-452). Summed up: as §1

Sequence of ETV6 (P41212 whole entry): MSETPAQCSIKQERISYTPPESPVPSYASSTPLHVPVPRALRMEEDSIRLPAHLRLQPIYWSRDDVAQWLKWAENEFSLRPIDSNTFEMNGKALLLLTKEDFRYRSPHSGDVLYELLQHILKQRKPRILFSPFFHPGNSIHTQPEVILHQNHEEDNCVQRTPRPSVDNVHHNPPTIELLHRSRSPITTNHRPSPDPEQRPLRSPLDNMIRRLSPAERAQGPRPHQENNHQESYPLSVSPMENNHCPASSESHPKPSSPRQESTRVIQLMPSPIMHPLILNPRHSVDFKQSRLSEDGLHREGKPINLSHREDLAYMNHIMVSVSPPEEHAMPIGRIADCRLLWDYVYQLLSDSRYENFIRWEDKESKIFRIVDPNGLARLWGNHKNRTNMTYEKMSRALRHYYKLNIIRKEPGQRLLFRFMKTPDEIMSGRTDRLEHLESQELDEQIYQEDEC

As for CGCTCT, the binding signal with ERF was 1.3 fold enrichment (6-mer frequency, TF over GST control); in the test with ETV3L, 1.37 fold enrichment (6-mer frequency, TF over GST control); with ETS2, 1.31 fold enrichment (6-mer frequency, TF over GST control); in the test with SPDEF, 1.25 fold enrichment (6-mer frequency, TF over GST control); with ETV7, 1.18 fold enrichment (6-mer frequency, TF over GST control); in the test with ELF5 it was 1.24 fold enrichment (6-mer frequency, TF over GST control). Moreover, the binding signal in the test with ETV3 was 1.25 fold enrichment (6-mer frequency, TF over GST control); with ETV6, 1.26 fold enrichment (6-mer frequency, TF over GST control).

For the sequence CTAGTA, the binding signal with ERF was 1.17 fold enrichment (6-mer frequency, TF over GST control); with ETV3L it was 1.08 fold enrichment (6-mer frequency, TF over GST control); in the test with ETS2, 1.18 fold enrichment (6-mer frequency, TF over GST control); with SPDEF, 1.11 fold enrichment (6-mer frequency, TF over GST control); with ETV7 it was 1.11 fold enrichment (6-mer frequency, TF over GST control); with ELF5, 1.08 fold enrichment (6-mer frequency, TF over GST control). For the same sequence, the binding signal in the test with ETV3 is 1.13 fold enrichment (6-mer frequency, TF over GST control); with ETV6, 1.12 fold enrichment (6-mer frequency, TF over GST control).

Take TACTTA: the binding signal was 1.29 fold enrichment (6-mer frequency, TF over GST control) with ERF; 1.2 fold enrichment (6-mer frequency, TF over GST control) with ETV3L; 1.25 fold enrichment (6-mer frequency, TF over GST control) with ETS2; 1.14 fold enrichment (6-mer frequency, TF over GST control) with SPDEF; 1.21 fold enrichment (6-mer frequency, TF over GST control) with ETV7; 1.14 fold enrichment (6-mer frequency, TF over GST control) with ELF5. For the same sequence, the binding signal in the test with ETV3 was 1.17 fold enrichment (6-mer frequency, TF over GST control); with ETV6 it was 1.28 fold enrichment (6-mer frequency, TF over GST control).

ACTGTT: the binding signal was 1.19 fold enrichment (6-mer frequency, TF over GST control) with ERF; 1.09 fold enrichment (6-mer frequency, TF over GST control) with ETV3L; 1.13 fold enrichment (6-mer frequency, TF over GST control) with ETS2; 1.04 fold enrichment (6-mer frequency, TF over GST control) with SPDEF; 1.01 fold enrichment (6-mer frequency, TF over GST control) in the test with ETV7; 1.22 fold enrichment (6-mer frequency, TF over GST control) in the test with ELF5. Besides, the binding signal was 1.2 fold enrichment (6-mer frequency, TF over GST control) with ETV3 and 1.2 fold enrichment (6-mer frequency, TF over GST control) in the test with ETV6.

With TACCGA, the binding signal was 1.05 fold enrichment (6-mer frequency, TF over GST control) with ERF; 1.13 fold enrichment (6-mer frequency, TF over GST control) in the test with ETV3L; 1.12 fold enrichment (6-mer frequency, TF over GST control) with ETS2; 1.12 fold enrichment (6-mer frequency, TF over GST control) with SPDEF; 1.01 fold enrichment (6-mer frequency, TF over GST control) in the test with ETV7; 1.08 fold enrichment (6-mer frequency, TF over GST control) in the test with ELF5. Besides, the binding signal with ETV3 is 1.09 fold enrichment (6-mer frequency, TF over GST control); with ETV6, 1.09 fold enrichment (6-mer frequency, TF over GST control).

For TCAATT, the binding signal with ERF is 1.13 fold enrichment (6-mer frequency, TF over GST control); in the test with ETV3L it was 1.29 fold enrichment (6-mer frequency, TF over GST control); in the test with ETS2, 1.17 fold enrichment (6-mer frequency, TF over GST control); with SPDEF, 1.15 fold enrichment (6-mer frequency, TF over GST control); with ETV7, 1.12 fold enrichment (6-mer frequency, TF over GST control); in the test with ELF5, 1.13 fold enrichment (6-mer frequency, TF over GST control). Besides, the binding signal was 1.21 fold enrichment (6-mer frequency, TF over GST control) with ETV3 and 1.14 fold enrichment (6-mer frequency, TF over GST control) in the test with ETV6.

TTACGT: the binding signal was 1.11 fold enrichment (6-mer frequency, TF over GST control) in the test with ERF; 1.18 fold enrichment (6-mer frequency, TF over GST control) with ETV3L; 1.21 fold enrichment (6-mer frequency, TF over GST control) with ETS2; 1.13 fold enrichment (6-mer frequency, TF over GST control) with SPDEF; 1.14 fold enrichment (6-mer frequency, TF over GST control) with ETV7; 1.12 fold enrichment (6-mer frequency, TF over GST control) in the test with ELF5. For the same sequence, the binding signal is 1.15 fold enrichment (6-mer frequency, TF over GST control) with ETV3 and 1.09 fold enrichment (6-mer frequency, TF over GST control) with ETV6.

The values above are taken from article PMC7862700, “An all-to-all approach to the identification of sequence-specific readers for epigenetic DNA modifications on cytosine”.
